TRHR enhancer: qHTS for Small Molecule Agonists and Allosteric Enhancers of Human TRH Receptor: Primary Screen for Enhancers; Thyrotropin-releasing hormone receptor (Homo sapiens), P34981; TRHR cells, fluo-8 calcium fluorescence, EC20 TRH enhancement; enhancement, % at 2 µM; hit rate 0.66% among 360,000; in the data active means enhancement above about 30%
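TRHR-expressing cells loaded with fluo-8 calcium dye were read kinetically (ex 480/em 530) during compound addition, then stimulated with an EC20 of TRH (10 nM final). Enhancement of the Gq-mediated intracellular calcium response was scored.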
D1 PAM: Potentiators of Human D1 Dopamine Receptor: qHTS | AID 504651, 2011 | D(1A) dopamine receptor (Homo sapiens), P21728 | hit rate 0.036% among 360,000 | potentiation, % at 10 µM | HEK293 TREx D1 cells, calcium flux, dopamine EC20 potentiation; in the data active means potentiation above about 30%
Target sequence (P21728 whole entry, looked up): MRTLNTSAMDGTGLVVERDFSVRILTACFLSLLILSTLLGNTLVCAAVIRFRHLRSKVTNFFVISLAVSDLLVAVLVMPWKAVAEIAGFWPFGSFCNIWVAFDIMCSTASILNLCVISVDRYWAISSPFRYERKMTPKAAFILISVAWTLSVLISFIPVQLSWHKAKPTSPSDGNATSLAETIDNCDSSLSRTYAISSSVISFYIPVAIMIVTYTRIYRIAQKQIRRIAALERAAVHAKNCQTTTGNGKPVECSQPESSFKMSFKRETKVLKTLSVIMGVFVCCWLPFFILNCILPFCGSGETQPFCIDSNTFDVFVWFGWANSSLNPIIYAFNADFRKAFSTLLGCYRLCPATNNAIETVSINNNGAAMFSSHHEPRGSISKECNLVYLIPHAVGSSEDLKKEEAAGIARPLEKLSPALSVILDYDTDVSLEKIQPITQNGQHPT
TRHR ag: qHTS for Small Molecule Agonists and Allosteric Enhancers of Human TRH Receptor: Primary Screen for Agonists. activation, % at 2 µM. AID 493084, 2011. TRHR cells, calcium flux fluo-8, FDSS agonist mode. hit rate 0.18% among 360,000
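Fluo-8-loaded TRHR cells; 10 s baseline, compound added, kinetic Ca2+ fluorescence read 1/s, agonist mode.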
D1 agonist: Allosteric Agonists of the Human D1 Dopamine Receptor: qHTS; HEK293 T-REx D1 cells, calcium flux, agonist mode; activation, % at 2 µM; hit rate 1% among 360,000
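Agonism was scored from calcium flux recorded over 180 s (1 read/s) after pintool compound addition, following a 10-cycle baseline. Cells were inducible force-coupled HEK293 TREx D1, plated overnight at 30 C and loaded with no-wash calcium dye.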
D1 antagonist: Antagonist of Human D 1 Dopamine Receptor: qHTS | activity change, negative = inhibition, % at 10 µM | AID 504652, 2011 | HEK293 TREx D1 cells, calcium flux, dopamine EC80; active compounds read low | D(1A) dopamine receptor (Homo sapiens), P21728 | hit rate 3.2% among 360,000; in the data active means activity change below about -30%
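Tetracycline-induced HEK293 Trex D1 cells, force-coupled to calcium, dye-loaded; compounds added and read 180 s, then EC80 dopamine added and calcium flux tracked kinetically another 180 s.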
A number is an active result; n = inactive; x = no result given; ! = not active in a repeat. Rows were chosen to be rich in hits. Some 4.7% of all compounds tested hit in one or more screens of this group. Unless noted, no stated cut-off is given here; in the data, active means activation above about 30%; inactive means the rest.

SMILES	TRHR enhancer	D1 PAM	TRHR ag	D1 agonist	D1 antagonist
COc1ccccc1/C=C/C=C1\Oc2c(ccc(O)c2CN2CCN(CCO)CC2)C1=O	n	n	n	114	-31
CCOc1ccc(C2=CC(c3cc(Br)ccc3F)n3ncnc3N2)cc1Cl (stereo not given)	n	n	n	n	-86
CCOc1ccc(-c2cc(-c3nc(-c4ccc(C)cc4)no3)[nH]n2)cc1	n	n	n	n	n
CCOC(=O)Nc1ccc2nc3n(c(=O)c2c1)CCCCC3	n	n	n	n	n
CCS(=O)(=O)C1=NN2C(=N)/C(=C\c3ccc(OC(=O)c4ccco4)c(OC)c3)C(=O)N=C2S1	n	n	n	n	-33.0
CCN1CCCC1CNC(=O)c1cc(OC)c(OC)c(OC)c1 (stereo not given)	n	n	n	n	n
Clc1ccccc1CN(Cc1ccccc1)C(c1cccs1)c1nnnn1C1CCCC1 (stereo not given)	n	n	n	n	-34
Cn1c(=O)n(C)c2cc(N3CCOCC3)c(NC(=O)c3ccc(F)cc3)cc21	32	n	n	n	n
N#Cc1nc(COc2ccc(F)cc2)oc1N1CCC(Cc2ccccc2)CC1	n	n	n	48	n
CCCCC(=O)OCc1cc(=O)n2nc(C3CCCCC3)sc2n1	n	n	n	n	n
CCOC(=O)c1scc(-c2ccc(C)cc2)c1S(=O)(=O)N1CCN(c2ccccc2)CC1	n	n	n	n	n
Cc1ccc(NC(=O)c2nc(-c3ccncc3)no2)c(Cl)c1	n	n	n	n	-47.4
Cc1[nH]c2ccccc2c1C(=O)C(=O)N(C)C1CCCCC1	n	n	n	n	-53.3
O=C(COC(=O)[C@H](Cc1ccccc1)NC(=O)c1cccs1)NC1CCCCC1	n	n	n	n	-42.8
O=C(Nc1cccnc1)Nc1ccccc1Cl	n	n	n	n	n
Cc1ccc(NC2=NC3(CCCCC3)N=C(N)N2)c(C)c1	n	n	n	n	-66
COc1cc2c(cc1OC)C1=C(C#N)CC/C(=N\S(=O)(=O)c3cccc(Cl)c3)N1CC2	n	n	n	n	-74.0
Cc1ccc(OCCSc2nc(-c3ccccc3C)nc3cc(=O)[nH]n23)cc1Cl	n	n	n	n	-62.4
O=C(Nc1ccc(Cl)cc1Cl)C1CCC(=O)N1Cc1ccccc1Cl (stereo not given)	n	n	n	37	n
CCSc1nnc2ccc(-c3ccc(C)cc3)nn12	n	n	n	59	n
COc1ccc2c(c1)c1ncn(Cc3ccc(F)cc3)c(=O)c1n2C	n	n	n	n	n
Cc1n[nH]c(C)c1CCc1nc2c3ccccc3nc(SCC(N)=O)n2n1	33	n	n	n	n
O=[N+]([O-])c1ccc(CN2CCN(c3ccc([N+](=O)[O-])cc3)CC2)cc1	n	n	n	n	n
Cn1c(=O)c2c(nc(CN3CCN(C(=O)c4ccco4)CC3)n2CCc2ccccc2)n(C)c1=O	n	n	n	n	-74
N=c1n(CCN2CCCCC2)c2ccccc2n1CC(O)COc1ccccc1 (stereo not given)	n	n	n	n	n
SMILES	TRHR enhancer	D1 PAM	TRHR ag	D1 agonist	D1 antagonist
CS(=O)(=O)N(CC(=O)NCC1CCCO1)c1cc(Cl)cc(Cl)c1 (stereo not given)	n	n	n	n	-50
CC(=O)N1CCOc2cc(S(=O)(=O)NCc3ccc(C)cc3)c(C)cc21	n	n	n	n	n
COc1ccc(OC)c(NC(=O)Cc2c(C(=O)O)[nH]c3ccc(Cl)cc23)c1	n	n	n	n	n
Cc1ccc(-c2nc(SCC(=O)NCc3ccco3)c3c(=O)n(C)c(=O)n(C)c3n2)cc1	n	n	n	n	n
CCOc1ccc(-c2c(C(=O)N/N=C/c3cccs3)nnn2-c2nonc2N)cc1	n	n	n	n	n
O=C(Nc1ccc(Cl)cc1)N1CCN(c2ccccc2)CC1	n	n	n	n	n
Cc1cccc(OCCSCc2nc3ccccc3[nH]2)c1	n	n	n	n	n
COc1ccc(C(=O)O)cc1NC(=S)NC(=O)/C=C/c1ccc(C(C)C)cc1	32	n	n	n	n
Cc1ccccc1OCCSCc1nc2ccccc2[nH]1	n	n	n	n	-30.1
CC(CNC(=O)c1ccc(CSc2nc3ccncc3n2Cc2cccc(F)c2)cc1)c1ccccc1 (stereo not given)	n	n	n	n	n
O=C1c2cccc3c(N4CCCCC4)ccc(c23)C(=O)N1CCO	n	n	69	109	n
COc1cc(-c2noc(-c3ccc(N4CCN(C)CC4)c([N+](=O)[O-])c3)n2)cc(OC)c1OC	n	n	n	n	n
CCC1CN(C(=O)NCc2ccc(F)cc2)c2ccccc2O1 (stereo not given)	n	n	n	n	-56.4!
CCOCc1c(C(=O)Nc2cc(OCC)c(N3CCOCC3)cc2OCC)oc2ccccc12	n	n	n	n	n
Cc1ccc(-n2nc3c(=O)n(CCCC(=O)NC(C)c4ccccc4)nc(C)c3c2C)cc1 (stereo not given)	n	n	n	n	n
COc1ccccc1C(=O)NNC(=S)Nc1ccccc1	n	n	n	n	-30.6
O=C(C1CCCCC1)N1CCCn2c1nc1ccccc12	n	n	n	n	-45.2
O=C(COc1ccc(F)cc1)NNC(=O)c1cc2ccccc2oc1=O	n	n	n	n	-30.0
CCc1ccc(-n2nc3ccc(NC(=O)c4cc(Cl)c(OC)c(Cl)c4)cc3n2)cc1	n	n	n	n	n
CCOC(=O)/C(=C/c1ccc(N2CCC(c3ccccc3)=N2)cc1)C(C)=O	n	n	46	105	n
CCCCN(CCCNC(=O)CN1N=C(c2ccc(C)cc2)CCC1=O)c1ccccc1	n	n	n	n	n
COC(=O)c1c(C(=O)OC)c(C)n(Cc2ccco2)c1C	n	n	n	n	-68
Cc1ccc(S(=O)(=O)N2CCN(C(=O)CCCOc3cccc(C)c3)CC2)cc1	n	n	n	n	-38.8
Cc1cc(NC(=O)COc2cccc3cccnc23)no1	n	n	n	n	n
O=C(Nc1ccc(Cl)c(C(F)(F)F)c1)C(Cc1ccccc1)NS(=O)(=O)c1ccc(Br)s1 (stereo not given)	n	n	n	n	n
CCN(CC)C(=O)c1cc(S(=O)(=O)N2CCCCC2)c[nH]1	n	n	n	n	-36
